Data reported in the antibiotic and cytotoxicity screens of Wong et al. (2023).
Out of some 39,000 compounds screened, about 3,300 (8.5%) were called active. This excerpt belongs to a sample that is enriched for actives.

What follows are compounds tested on HepG2 (assay: cytotoxicity call (relative viability < 0.9)). Conditions: 10 µM.

SMILES | cytotoxicity call
C[C@@H]1CN([C@H](C)CO)C(=O)CCCn2cc(nn2)CO[C@H]1CN(C)S(=O)(=O)c1ccc2ccccc2c1 | inactive
CCN(CC)CCNC(=O)c1cc(Br)c(N)cc1OC | inactive
C[C@@H]1CN([C@H](C)CO)C(=O)c2cccc(NS(C)(=O)=O)c2O[C@@H]1CN(C)Cc1ccc(C(=O)Nc2ccccc2N)cc1 | inactive
O=C1N[C@H](Cc2ccccc2)COC(=O)[C@@H](Cc2ccc(F)cc2)CCC=CC[C@@H]1CC(=O)N(CCO)Cc1ccccc1 | inactive
COc1ccc(S(=O)(=O)Nc2ccc3c(c2)C(=O)N([C@@H](C)CO)C[C@H](C)[C@@H](CN(C)Cc2ccc(-c4ccccc4)cc2)O3)cc1 | active
C[C@@H]1CN([C@@H](C)CO)C(=O)c2cc(C#CCN(C)C)cnc2O[C@@H]1CN(C)S(C)(=O)=O | inactive
CC=Cc1ccc(OC)cc1 | active
c1coc(CNC[C@H]2Cn3nncc3CO2)c1 | inactive
C[C@H](CO)N1C[C@H](C)[C@H](CN(C)S(=O)(=O)c2cn(C)cn2)Oc2cc(C#Cc3ccccc3)ccc2S1(=O)=O | inactive
COc1ccc(S(=O)(=O)Nc2cccc3c2O[C@H](CN(C)C(=O)Nc2c(C)noc2C)[C@H](C)CN([C@H](C)CO)C3=O)cc1 | inactive
C[C@@H]1CCCCO[C@@H](CN(C)CC2CCCCC2)[C@H](C)CN([C@@H](C)CO)C(=O)c2cc(NC(=O)Nc3ccccc3)ccc2O1 | inactive
C[C@@H]1CCCCO[C@@H](CN(C)S(=O)(=O)c2ccc(F)cc2)[C@@H](C)CN([C@H](C)CO)C(=O)c2cc(NS(C)(=O)=O)ccc2O1 | inactive
C[C@@H]1CCCCO[C@@H](CN(C)Cc2ccc(C(F)(F)F)cc2)[C@@H](C)CN([C@@H](C)CO)C(=O)c2cc(NC(=O)Nc3ccc(F)cc3)ccc2O1 | inactive
Cc1nsc(-c2ccccc2)n1 | inactive
COc1ccc(NC(=O)Nc2ccc3c(c2)C(=O)N([C@@H](C)CO)C[C@@H](C)[C@@H](CN(C)CC2CCCCC2)OCCCC[C@H](C)O3)cc1 | inactive
COc1ccc(NC(=O)Nc2ccc3c(c2)C(=O)N([C@@H](C)CO)C[C@H](C)[C@H](CN(C)S(=O)(=O)c2cccs2)OCCCC[C@@H](C)O3)cc1 | inactive
C[C@H]1CN([C@@H](C)CO)C(=O)Cc2cc(NC(=O)Nc3ccc(C(F)(F)F)cc3)ccc2O[C@H]1CN(C)Cc1ccc(-c2ccccc2)cc1 | active
C[C@@H]1CCCCO[C@@H](CN(C)C(=O)Nc2cccc3ccccc23)[C@H](C)CN([C@H](C)CO)C(=O)c2cc(NC(=O)C3CCCCC3)ccc2O1 | active
COc1ccc2c3c(n(c2c1)C)[C@H](CO)N(C[C@]13CCN(CC1)C(=O)CN1CCOCC1)C(=O)Nc1ccc(cc1)F | inactive
COc1ccc(CN(C)C[C@H]2OCCCC[C@@H](C)Oc3ccc(NC(=O)Nc4cccc5ccccc45)cc3C(=O)N([C@H](C)CO)C[C@H]2C)cc1 | inactive
CCc1nc2ccc(C(=O)Nc3ccc4c(c3)OCC(=O)N4)cn2c1N(CC)Cc1cccc(Br)c1 | inactive

SMILES | cytotoxicity call
O=c1c(O)c(O)cc2cccc(O)c(O)c1-2 | active
C[C@@H]1CCCCO[C@H](CN(C)CC2CC2)[C@@H](C)CN([C@H](C)CO)C(=O)c2cc(NC(=O)Nc3ccc(F)cc3)ccc2O1 | inactive
CC(C)NC(=O)Nc1ccc2c(c1)CC(=O)N([C@H](C)CO)C[C@@H](C)[C@H](CN(C)S(=O)(=O)c1cn(C)cn1)O2 | inactive
C[C@H]1CCCCO[C@@H](CN(C)S(=O)(=O)c2cccs2)[C@@H](C)CN([C@@H](C)CO)C(=O)c2cc(NC(=O)Nc3ccc(F)cc3)ccc2O1 | active
O=C(C[C@@H]1CC[C@@H]2[C@H](COC[C@H](O)CN2S(=O)(=O)c2ccc(Oc3ccccc3)cc2)O1)NC1CCC1 | inactive
CN(CC=Cc1ccccc1)Cc1cccc2ccccc12.Cl | inactive
CCN(CC)CCOC(=O)C(c1ccccc1)C1CCCCC1.Cl (stereo not drawn) | active
C[C@H]1CCCCO[C@H](CN(C)C(=O)C2CCCCC2)[C@@H](C)CN([C@@H](C)CO)C(=O)c2cc(NC(=O)CCC(F)(F)F)ccc2O1 | inactive
C[C@@H]1CCCCO[C@H](CN(C)S(=O)(=O)c2ccc(Cl)cc2)[C@H](C)CN([C@H](C)CO)C(=O)c2cc(NS(=O)(=O)c3cccs3)ccc2O1 | inactive
C[C@@H]1CCCCO[C@H](CN(C)Cc2ccc(Cl)c(Cl)c2)[C@@H](C)CN([C@@H](C)CO)C(=O)c2cc(NC(=O)Nc3ccc4c(c3)OCO4)ccc2O1 | inactive
COc1ccc(NC(=O)N(C)C[C@H]2Oc3ccc(NC(=O)CCN4CCOCC4)cc3C(=O)N([C@H](C)CO)C[C@@H]2C)cc1 | inactive
COc1ccc(CN2C[C@@H](C)[C@@H](OC)CN(C)C(=O)c3cc(NC(=O)c4nc5ccccc5s4)ccc3OC[C@@H]2C)cc1 | inactive
O=C(O)Cn1nc2ccccc2n1 | inactive
C=CCC[C@H](Cc1ccc(F)cc1)C(=O)OC[C@H](Cc1c[nH]c2ccccc12)NC(=O)[C@@H](CC=C)CC(=O)N(CCO)Cc1ccccc1 | active
Cc1ccc(S(=O)(=O)N(C)C[C@H]2OCCCC[C@H](C)Oc3ccc(NS(C)(=O)=O)cc3C(=O)N([C@H](C)CO)C[C@H]2C)cc1 | inactive
CC(C)NC(=O)N(C)C[C@H]1Oc2ccc(NC(=O)Nc3ccc4c(c3)OCO4)cc2C(=O)N([C@@H](C)CO)C[C@@H]1C | inactive
Cn1c(=O)c2cc(S(=O)(=O)NCCC(=O)NC3CCCC3)ccc2n(C)c1=O | active
Cc1noc(C)c1S(=O)(=O)Nc1ccc2c(c1)C(=O)N([C@@H](C)CO)C[C@@H](C)[C@@H](CN(C)C(=O)Nc1ccc(F)cc1)OCCCC[C@@H](C)O2 | inactive
COc1ccc(NC(=O)Nc2ccc3c(c2)C(=O)N([C@H](C)CO)C[C@H](C)[C@@H](CN(C)CC2CC2)OCCCC[C@H](C)O3)cc1 | inactive
C[C@@H]1CN([C@@H](C)CO)C(=O)Cc2cc(NC(=O)Cc3ccccc3)ccc2O[C@@H]1CN(C)Cc1ccc(Cl)c(Cl)c1 | active
C[C@@H]1CN([C@@H](C)CO)C(=O)CCCn2nncc2CO[C@H]1CN(C)C(=O)Nc1ccc2c(c1)OCCO2 | inactive

SMILES | cytotoxicity call
CN(C)C(=O)c1cc2c(c(-c3cccc(/C=C/c4ccccc4)c3)n1)[C@H](CCO)N([S@@](=O)C(C)(C)C)C2 | inactive
COc1ccccc1C(=O)Nc1ccc2c(c1)C(=O)N(C)[C@H]1CC[C@H](CC(=O)NCc3ccc(Cl)c(Cl)c3)O[C@H]1CO2 | active
C[C@@H]1CN([C@@H](C)CO)C(=O)c2cc(NC(=O)Nc3ccc(F)cc3)ccc2O[C@@H](C)CCCCO[C@@H]1CN(C)S(=O)(=O)c1ccc(F)cc1 | inactive
C[C@@H]1CN([C@H](C)CO)C(=O)Cc2cc(NC(=O)Nc3ccc(C(F)(F)F)cc3)ccc2O[C@H]1CN(C)CC1CCCCC1 | active
COc1ccc(NC(=O)Nc2ccc3c(c2)C(=O)N([C@@H](C)CO)C[C@H](C)[C@@H](CN(C)S(=O)(=O)c2ccc(Cl)cc2)OCCCC[C@@H](C)O3)cc1 | inactive
COc1ccc(S(=O)(=O)Nc2ccc3c(c2)CC(=O)N([C@@H](C)CO)C[C@H](C)[C@H](CN(C)Cc2ccc(Oc4ccccc4)cc2)O3)cc1 | inactive
CC(C)CC#Cc1ccc2c(c1)O[C@H](CN(C)C(=O)c1ccccn1)[C@@H](C)CN([C@@H](C)CO)S2(=O)=O | inactive
COc1ccc(NC(=O)N(C)C[C@H]2Oc3c(NS(C)(=O)=O)cccc3C(=O)N([C@@H](C)CO)C[C@H]2C)cc1 | inactive
Cc1ccc(S(=O)(=O)Nc2ccc3c(c2)C(=O)N([C@@H](C)CO)C[C@H](C)[C@@H](CN(C)Cc2ccc(C(F)(F)F)cc2)O3)cc1 | inactive
C[C@@H]1CN([C@@H](C)CO)C(=O)c2cc(NC(=O)Cc3ccccc3)ccc2O[C@@H](C)CCCCO[C@H]1CN(C)S(=O)(=O)c1ccc(Cl)cc1 | inactive
C[C@H](CO)N1C[C@H](C)[C@H](CN(C)C(=O)Nc2cccc3ccccc23)Oc2ccc(NS(=O)(=O)c3ccc(Cl)cc3)cc2CC1=O | inactive
C[C@@H]1CN([C@@H](C)CO)C(=O)c2cccc(NC(=O)NC3CCCCC3)c2O[C@@H]1CN(C)Cc1ccc(C(=O)Nc2ccccc2N)cc1 | inactive
CCc1nc2ccc(C(=O)N3CCN(S(=O)(=O)CC)CC3)cn2c1N(C=O)Cc1ccc(OC)cc1 | inactive
O=C(Nc1cccc2ccccc12)c1ccc(C(F)(F)F)cc1 | inactive
C[C@H](CO)N1C[C@H](C)[C@@H](CN(C)Cc2ccc(Oc3ccccc3)cc2)Oc2ccc(NS(=O)(=O)c3ccc(Cl)cc3)cc2C1=O | inactive
C[C@@H]1CN([C@H](C)CO)C(=O)c2ccccc2-c2ccccc2CO[C@H]1CN(C)C(=O)Nc1ccccc1C(F)(F)F | inactive
C[C@H](CO)N1C[C@H](C)[C@H](CN(C)S(=O)(=O)c2ccc(C#N)cc2)Oc2ncc(C#CC(C)(C)O)cc2C1=O | inactive
C[C@@H]1CCCCO[C@H](CN(C)C(=O)Nc2ccc(F)cc2)[C@H](C)CN([C@H](C)CO)C(=O)c2cc(NC(=O)Nc3ccc(F)cc3)ccc2O1 | inactive
C[C@@H]1CCCCO[C@@H](CN(C)Cc2ccc(C(F)(F)F)cc2)[C@H](C)CN([C@H](C)CO)C(=O)c2cc(N(C)C)ccc2O1 | inactive
C[C@@H]1CN([C@@H](C)CO)C(=O)c2cccc(NC(=O)CCCCCC(=O)Nc3ccccc3N)c2O[C@H]1CN(C)Cc1ccc(-c2ccccc2)cc1 | inactive
C=CCNC(=O)[C@H]1[C@@H]2C(=O)O[C@@H](c3ccccc3)[C@@H](c3ccccc3)N2[C@@H](c2ccc(OCCO)cc2)[C@]12C(=O)N(C(=O)OCCOC)c1ccc(C#CC3(O)CCCCCC3)cc12 | inactive
